# Data published in PubChem BioAssay (NCATS).
# Unmarked numbers belong to inactive results. Calls of active or inactive are those of the source.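 How the source made its calls: active means compounds whose dose series gives a full or clear partial fitted curve of increased nuclear translocation; inconclusive means weak partial curve or effect only at the top dose; inactive means no dose-dependent translocation response.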
# Target: Glucocorticoid receptor (Homo sapiens) (UniProt P04150)
# Test: GR-GFP Redistribution (AID 450)
# Conditions: U2OS GR-GFP nuclear translocation, laser cytometry, 2 h
# Text: NIH Molecular Libraries Screening Centers Network [MLSCN]
# NIH Chemical Genomics Center [NCGC]
# The glucocorticoid receptor (GR) Redistribution assay (BioImage) enables the visualization of GR cytoplasmic to nuclear translocation by the use of a GR-GFP fusion. GR is normally cytosolic, however ligands such as dexamethasone, cause nuclear translocation where the protein binds to response elements and interacts with various co-factors to modulate transcription. Because both functional agonists and antagonists can induce nuclear translocation, this assay can detect ligands regardless of their effects on gene expression. GR-GFP expressing U20S cells were used here. Dexamethasone was the positive control for translocation and data normalization. Detection of nuclear translocation was performed in 1536-well plates using the Acumen laser scanning plate cytometer (TTP LabTech). Validation of this assay and a detailed protocol have been described.
# NCGC Assay Protocol Summary:
# GR-GFP U2OS cells were maintained in DMEM with Glutamax and high glucose, 1% v/v penicillin-streptomycin, and 0.5 mg/mL Geneticin. For cell culture, 10% […] fetal bovine serum (FBS) was used (Invitrogen #26140-079). For cell plating 10% dextran, charcoal-stripped FBS (Hyclone SH30068.03) was used. U2OS cells were trypsin treated, suspended in medium, and passed through a 40 um basket filter. The cells were seeded at 600 cells/5 uL/well into clear-bottom black sided 1536-well plates and incubated for approximately 20 hrs, 37degC, 5%, CO2 in a tissue culture incubator. Twenty-three nL of compound was delivered by pin tool and the plates were incubated as above for 2 hrs. The compounds were tested as a 7-point titration ranging from 46 uM to 0.6 nM. The cells were fixed using the Kalypsys Washer/Dispenser station. The fixing protocol involved aspiration of the cell media, addition of 6 uL/well of PBS, aspiration of PBS, addition of 5uL/well of 100% methanol, aspiration of methanol, and addition of 3 uL/well PBS with 1.5 uM propidium iodide (PI). The plates were read by the Acumen Explorer using a 1 x 8 um scan of the whole well area. PI fluorescence triggered the collection of PI and GFP signals. A nuclei population was defined by a 10 to 100 um width and depth filter that eliminated small and large fluorescent particles. Two subpopulations of nuclei were then defined by peak intensity of GFP fluorescence to obtain translocated and untranslocated objects. The number of translocated objects was used for data normalization.
# Keywords: NIH Roadmap, MLSCN, MLI, MLSMR, sOGT, qHTS, NCGC
# Potency means the concentration at half of the fitted maximal effect.
# Sequence of Glucocorticoid receptor (Homo sapiens) (P04150 whole entry, looked up): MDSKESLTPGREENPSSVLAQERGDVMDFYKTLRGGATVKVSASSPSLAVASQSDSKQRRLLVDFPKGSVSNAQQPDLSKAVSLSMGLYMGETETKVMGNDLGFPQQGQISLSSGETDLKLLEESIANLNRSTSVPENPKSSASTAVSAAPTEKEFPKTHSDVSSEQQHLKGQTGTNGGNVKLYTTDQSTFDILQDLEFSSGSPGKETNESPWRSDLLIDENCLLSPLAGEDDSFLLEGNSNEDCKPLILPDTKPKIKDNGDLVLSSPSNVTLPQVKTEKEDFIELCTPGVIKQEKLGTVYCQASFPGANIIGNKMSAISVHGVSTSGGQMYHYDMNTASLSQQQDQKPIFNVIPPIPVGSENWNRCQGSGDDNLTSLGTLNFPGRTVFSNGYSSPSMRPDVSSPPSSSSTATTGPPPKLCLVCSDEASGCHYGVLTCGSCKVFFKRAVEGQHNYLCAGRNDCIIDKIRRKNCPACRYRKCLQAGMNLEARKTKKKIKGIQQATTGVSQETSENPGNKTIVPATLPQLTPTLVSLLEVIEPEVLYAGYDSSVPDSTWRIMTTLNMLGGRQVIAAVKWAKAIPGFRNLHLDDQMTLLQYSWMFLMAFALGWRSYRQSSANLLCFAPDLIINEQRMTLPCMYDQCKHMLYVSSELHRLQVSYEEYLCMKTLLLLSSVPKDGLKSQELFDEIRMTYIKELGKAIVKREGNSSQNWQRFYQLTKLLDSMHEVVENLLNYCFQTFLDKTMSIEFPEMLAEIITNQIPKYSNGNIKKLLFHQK
row,SMILES,Potency
1,CCOC(=O)c1cnc(N(C)C)nc1SC(=N)N,> 46 µM
2,C(CCc1nnc2c(n1)CCCC2)Cc1nnc2c(n1)CCCC2,> 46 µM
3,Cc1[nH]c2ccccc2c1-c1cc(-c2cc(-c3c(C)[nH]c4ccccc34)on2)no1,> 46 µM
4,CCC1=C(C[C@H]2NCCc3ccccc32)C[C@@H]2c3cc(OC)c(OC)cc3CCN2C1,> 46 µM
5,COc1ccccc1-c1ccc2ncnc(NCc3cccnc3)c2c1,> 46 µM
6,S=C1NCN2CCN(CC2)CNC(=S)C(=S)NCN2CCN(CC2)CNC1=S,> 46 µM
7,O=C(O)Cc1cc(Cl)ccc1O,> 46 µM
8,CCCC[S@@](=N)(=O)CC[C@@H](N)C(=O)O,> 46 µM
9,C=CCSc1nc2c(N)ncnc2n1[C@@H]1O[C@H](CO)[C@@H](O)[C@@H]1O,> 46 µM
10,Cc1cccc(CNc2ncnc3ccc(-c4ccc(C(=O)N(C)C)cc4)cc23)c1,> 46 µM
11,OC(Cc1cccnc1)(c1ccccc1)c1ccccc1,> 46 µM
12,CN(C)CN1CSC(=S)N(CN(C)C)C1,> 46 µM
13,Cc1cc(Cl)nc2ccc(Cc3ccc4nc(Cl)cc(C)c4c3)cc12,> 46 µM
14,Fc1cccc(F)c1C(Nc1nncs1)Nc1nncs1,> 46 µM
15,CN1CCC[C@H](C(=O)OCC(=O)[C@]2(O)CC[C@@H]3[C@H]4CCC5=CC(=O)CC[C@@]5(C)[C@H]4[C@@H](O)C[C@]32C)C1,0.135 µM (active)
16,N/N=C1/c2ccccc2N[C@H]1OC(=O)Nc1ccccc1,> 46 µM
17,CC(=O)[C@@]1(N=Nc2ccc(S(N)(=O)=O)cc2)CCOC1=O,> 46 µM
18,Nc1ccc2[nH]cc(CCC(=O)O)c2c1,> 46 µM
19,Cc1cccc(CNc2nc(-c3cccnc3)nc3ccccc23)c1,> 46 µM
20,CCN(CC(=O)O)CC(=O)O,> 46 µM

row,SMILES,Potency
1,Cc1cc(OCc2nc(N)nc(N)c2-c2ccc(Cl)c(Cl)c2)ccc1[N+](=O)[O-],> 46 µM
2,CC[C@@]1([N+](=O)[O-])C[C@H]2C=C[C@@H]1C2,> 46 µM
3,CN(C)C[C@@H](O)c1ccc(Cl)c2ccccc12,> 46 µM
4,Nc1ccc(Cc2ccc(N)c(C(=O)O)c2)cc1C(=O)O,> 46 µM
5,CSc1ccc(NC(=O)Nc2cc(C)ccn2)cc1,> 46 µM
6,CCCCn1cnc2c(SC)ncnc21,> 46 µM
7,COc1ccc(-c2csc3c2[N+]2=CCC=C2C3=O)cc1,> 46 µM
8,Cn1cnc([N+](=O)[O-])c1Sc1nc(N)nc2c1ncn2Cc1ccccc1,> 46 µM
9,O=c1cnc2cnc(Oc3ccccc3)nc2n1Cc1ccc(F)cc1,> 9.22 µM
10,C/C(=N\NC(N)=S)c1ccc[nH]1,> 46 µM
11,Oc1cc(O)c2c(c1)O[C@H](c1ccc(O)c(O)c1)[C@@H](O)[C@@H]2c1c(O)cc(O)c2c1O[C@@H](c1ccc(O)c(O)c1)[C@H](O)C2,> 46 µM
12,C[C@@H](CSC(=N)N)C(N)=O,> 46 µM
13,O=C(O)CC(CC(=O)O)n1cccc1,> 46 µM
14,CCN(CC)CC[n+]1ccc2c(C)c3[nH]c4ccc(O)cc4c3c(C)c2c1,> 46 µM
15,NCCNC[C@H](O)CO,> 46 µM
16,CC1(C)[C@@H]2CC[C@]1(C)[C@@H](OC(=O)/C=C\c1ccccc1)C2,> 46 µM
17,CO[C@@H]1/C=C\O[C@]2(C)Oc3c(C)c(O)c4c(O)c(c(CN(C)C)c(O)c4c3C2=O)NC(=O)/C(C)=C\C=C[C@@H](C)[C@@H](O)[C@H](C)[C@@H](O)[C@H](C)[C@H](OC(C)=O)[C@@H]1C,> 46 µM
18,O=C1Nc2ccccc2C1=Nc1ccc(S(=O)(=O)Nc2nccs2)cc1,> 46 µM
19,O=C(Nc1ccc(-c2cn3ccccc3n2)cc1)c1cc(Br)ccc1O,> 46 µM
20,COc1ccc(CNc2nc(-c3ccccc3OC)nc3ccccc23)c(OC)c1,> 46 µM
